Bioassay records (PubChem BioAssay)
Shiga toxin inh: blocks Shiga toxin action in Vero cells; Vero cells, Shiga toxin protein synthesis inhibition reporter; inhibition, % at 38.7 µM; actives 9.2% (n = 290,000); in the data active means inhibition mostly above about 28%, no sharp cut-off; inactive means mostly below about 43%
Pf growth 48h: inhibits P. falciparum growth in the first generation, 48 h; P. falciparum luciferase growth in erythrocytes, 48 h; Potency, µM (top dose mostly 28.7 µM), most hits filed as inhibitors; actives 5.9% (n = 310,000)
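Parasite viability was followed by luminescence of a genomically integrated firefly luciferase. Cultures held 0.1% parasitemia at 2% hematocrit (final), incubated under 5% CO2 at 37 C.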
Pf growth 96h: inhibits malaria parasite growth, 96 h. Potency, µM (titrated, usually from 28.7 µM), usual class: inhibitors. actives 6.9% (n = 320,000). AID 504834. P. falciparum luciferase reporter growth, 96 h
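P. falciparum expressing integrated firefly luciferase, in erythrocytes at 2% hematocrit, 0.05% parasitemia, incubated with compounds 96 h at 37 C, 5% CO2. Growth inhibition read as loss of luminescence; two-generation exposure targets delayed-death apicoplast inhibitors.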
Cycloheximide cs: affects cycloheximide protein synthesis inhibition readout, counter-screen | cell reporter, cycloheximide protein synthesis inhibition counterscreen | max response, % | actives 12% (n = 300,000); in the data active means max response mostly above about 13%, no sharp cut-off; inactive means mostly below about 14%; further: read at 38.3 µM for the half of the compounds with a filed dose
A number is an active result; [ ] = another dose, or the depositor's remark. In the library only some 21% were active in any assay of this set; here they are far more common. Unless noted, the call rests on the fitted dose curve; in most records, active means well fitted inhibition curve with a large enough effect; inconclusive means small, poorly fitted or top-dose-only effect, or another doubt; inactive means no such curve, though single readings can be large or run the other way.

Screening Cn1cc2cc([N+](=O)[O-])ccc2n1 returned Shiga toxin inh inactive, Pf growth 48h inactive, Pf growth 96h inactive and Cycloheximide cs inactive.
`CCCCn1c(N)c(N(CC)C(=O)c2cc(S(=O)(=O)N3CCCCCC3)ccc2OC)c(=O)[nH]c1=O` gave Pf growth 48h inactive and Pf growth 96h inactive.
Cc1ccc(NC(=O)C(OC(=O)c2ccccc2Cl)c2ccccc2)cc1Cl (stereo not drawn) was read as Shiga toxin inh inactive, Pf growth 48h inactive, Pf growth 96h inactive and Cycloheximide cs inactive.
Screening CCOc1nc2cnccc2n(CC(=O)Nc2ccc(C)c(C)c2)c1=O returned Shiga toxin inh inactive, Pf growth 48h inactive, Pf growth 96h inconclusive and Cycloheximide cs inactive.
Screening O=C(CNC(=O)c1cccc(F)c1)N/N=C/C=C/c1ccccc1 returned Shiga toxin inh inactive, Pf growth 48h inactive, Pf growth 96h inactive and Cycloheximide cs inactive.
For O=C(CCCc1ccccc1)NCCc1ccc(F)cc1 the results were Shiga toxin inh 92.4, Pf growth 48h inactive, Pf growth 96h inactive and Cycloheximide cs 28.6.
O=C(CCCc1c[nH]c2ccccc12)NCCc1c[nH]c2ccccc12 was read as Shiga toxin inh inactive, Pf growth 48h inconclusive, Pf growth 96h inconclusive and Cycloheximide cs inactive.
Screening O=C(NCC1CCCO1)C(=O)N/N=C/c1ccccc1C(=O)O (stereo not drawn) returned Shiga toxin inh inactive, Pf growth 48h inactive, Pf growth 96h 10µM and Cycloheximide cs inactive.
For CCCCNC(=S)Nc1ccc(SC(F)F)cc1 the results were Shiga toxin inh 148.6, Pf growth 48h inconclusive, Pf growth 96h inconclusive and Cycloheximide cs 60.5.
`O=C(O)CCC(=O)Nc1ccc(N=Nc2ccccc2)cc1` gave Shiga toxin inh inactive, Pf growth 48h inactive, Pf growth 96h inactive and Cycloheximide cs inactive.
For Clc1ccc(N2CCN(c3cnc4ccccc4n3)CC2)cc1 the results were Shiga toxin inh 48.9, Pf growth 48h inactive and Cycloheximide cs 18.6.
For Cc1ccc2nc3c(cc2c1)c(C)nn3-c1ccccc1 the results were Shiga toxin inh inactive, Pf growth 48h inactive, Pf growth 96h inconclusive and Cycloheximide cs inactive.
Screening COc1ccccc1CNC(=O)CS(=O)(=O)Cc1ccccc1 returned Shiga toxin inh inactive, Pf growth 48h inactive, Pf growth 96h 2.6µM and Cycloheximide cs inactive.
`CCCSc1nsc(SCCC)c1C#N` gave Shiga toxin inh 46, Pf growth 96h inconclusive and Cycloheximide cs 22.
O=[N+]([O-])c1cccc(Nc2nc(Cl)nc(Cl)n2)c1 was read as Shiga toxin inh inactive, Pf growth 48h inactive, Pf growth 96h 11.7µM and Cycloheximide cs inactive.
`O=C(Nc1nnc(C2=COCCO2)o1)c1ccc(S(=O)(=O)N2CCCCC2)cc1` gave Shiga toxin inh inactive, Pf growth 48h inactive, Pf growth 96h inactive and Cycloheximide cs inactive.
For CCc1ccc2oc(-c3cc(N=Cc4cccc(OC)c4O)ccc3O)nc2c1 the results were Shiga toxin inh 104, Pf growth 48h inactive and Cycloheximide cs 29.
COc1ccc(S(=O)(=O)N(CCO)c2ccccc2CN(C)CC=Cc2ccc(Cl)cc2)cc1 was read as Shiga toxin inh inactive and Cycloheximide cs inactive.
`COc1ccc(CNC(=O)CCNS(=O)(=O)c2ccc(NC(C)=O)cc2)cc1OC` gave Pf growth 48h inactive and Pf growth 96h inactive.
CCN(CC)c1ccc(NC(=O)c2ccc(=O)[nH]c2)cc1S(=O)(=O)Nc1ccccc1OC was read as Shiga toxin inh inactive, Pf growth 48h 10µM, Pf growth 96h 6.6µM and Cycloheximide cs inactive.
`Cn1cccc1-c1cc(C(=O)N/N=C/c2ccc(F)cc2)[nH]n1` gave Shiga toxin inh inactive, Pf growth 48h inactive, Pf growth 96h inactive and Cycloheximide cs inactive.
`Cn1c(SCC(=O)NCC2CCCO2)nnc1-c1ccc(Cl)cc1` (stereo not drawn) gave Pf growth 48h inactive and Pf growth 96h inactive.
`O=C(c1cc([N+](=O)[O-])ccc1N1CCCCC1)N1CCCC1` gave Shiga toxin inh inactive, Pf growth 48h inactive, Pf growth 96h 7.38µM and Cycloheximide cs inactive.
For CC(C)CCNC(=O)C(=O)NC1CCCC1 the results were Shiga toxin inh 37, Pf growth 48h inactive, Pf growth 96h inactive and Cycloheximide cs 11.
`CCCCN(C(=O)c1ccc(S(=O)(=O)N(C)C)cc1)c1nc2ccccc2s1` gave Shiga toxin inh inactive, Pf growth 48h inconclusive, Pf growth 96h 1.85µM and Cycloheximide cs inactive.
For COc1ccccc1CNC(=O)c1cn(C)c2ccc(S(=O)(=O)N3CCCC3)cc2c1=O the results were Shiga toxin inh inactive, Pf growth 48h inconclusive, Pf growth 96h inconclusive and Cycloheximide cs inactive.
Screening O=C(Cc1cccc2ccccc12)NCC(=O)Nc1ccccc1F returned Shiga toxin inh inactive, Pf growth 48h inactive, Pf growth 96h inactive and Cycloheximide cs inactive.
`O=C(CSc1nnc(C2CC2)n1CC1CCCO1)Nc1ccc(Cl)cc1` (stereo not drawn) gave Shiga toxin inh 31, Pf growth 48h inactive, Pf growth 96h inactive and Cycloheximide cs inactive.
CCCc1cc(N2CCC(C(N)=O)CC2)nc(-c2ccccc2)n1 was read as Shiga toxin inh inactive, Pf growth 48h 5.2µM, Pf growth 96h inactive and Cycloheximide cs inactive.
For O=C(/C(=N\Nc1ccccc1)Sc1nnnn1-c1ccccc1)c1ccccc1 the results were Shiga toxin inh inactive, Pf growth 48h inactive, Pf growth 96h inactive and Cycloheximide cs inactive.
For Cc1nc(CS(=O)(=O)c2ccccc2)cc(Sc2ccccc2Cl)n1 the results were Shiga toxin inh 105, Pf growth 48h inactive, Pf growth 96h inactive and Cycloheximide cs 38.
`COc1ccccc1NS(=O)(=O)c1cccc(C(=O)NC2CCN(Cc3ccccc3)CC2)c1` gave Pf growth 48h 10µM and Pf growth 96h 3.7µM.
`CCCCCCCC/C=C\CCCCCCCC(=O)OC[C@@H](COP(O)(O)=S)OC` gave Shiga toxin inh inactive and Cycloheximide cs inactive.
Screening CNc1ccc(/C=C/C(=O)c2ccc3c(c2)OCCO3)cc1[N+](=O)[O-] returned Shiga toxin inh inactive, Pf growth 48h inactive, Pf growth 96h inactive and Cycloheximide cs inactive.
Screening O=C(O)COc1ccc(/C=N/NC(=O)/C(=C/C=C/c2ccccc2)NC(=O)c2ccccc2)cc1 returned Shiga toxin inh inactive, Pf growth 48h inactive, Pf growth 96h inconclusive and Cycloheximide cs inactive.
`C=CCn1c(O)c(N=NC(=S)Nc2ccc(OC)cc2)c2ccccc21` gave Shiga toxin inh inactive, Pf growth 48h 10µM, Pf growth 96h inactive and Cycloheximide cs inactive.
Screening COc1ccc(C(=O)/C=C/C(=O)N(Cc2ccccc2)C(C(=O)NC2CCCCC2)c2ccncc2)c(O)c1 (stereo not drawn) returned Shiga toxin inh inactive, Pf growth 48h inconclusive, Pf growth 96h inactive and Cycloheximide cs inactive.
